Screens deposited in PubChem by The Scripps Research Institute Molecular Screening Center.
SF-1 inh – inhibitors of human nuclear receptor SF-1; CHO-K1 Gal4-SF-1 LBD luciferase reporter; inhibition, % at 10 µM; hit rate 0.55% among 65,000;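 active = inhibition above the mean inhibition of all tested compounds plus 3 SD, cut at about 48% in these data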;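 also: 0% = SF-1 transfected cells with DMSO and 100% = mock-transfected cells lacking SF-1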
Target sequence (Q13285 whole entry, looked up, the tested form may be a part): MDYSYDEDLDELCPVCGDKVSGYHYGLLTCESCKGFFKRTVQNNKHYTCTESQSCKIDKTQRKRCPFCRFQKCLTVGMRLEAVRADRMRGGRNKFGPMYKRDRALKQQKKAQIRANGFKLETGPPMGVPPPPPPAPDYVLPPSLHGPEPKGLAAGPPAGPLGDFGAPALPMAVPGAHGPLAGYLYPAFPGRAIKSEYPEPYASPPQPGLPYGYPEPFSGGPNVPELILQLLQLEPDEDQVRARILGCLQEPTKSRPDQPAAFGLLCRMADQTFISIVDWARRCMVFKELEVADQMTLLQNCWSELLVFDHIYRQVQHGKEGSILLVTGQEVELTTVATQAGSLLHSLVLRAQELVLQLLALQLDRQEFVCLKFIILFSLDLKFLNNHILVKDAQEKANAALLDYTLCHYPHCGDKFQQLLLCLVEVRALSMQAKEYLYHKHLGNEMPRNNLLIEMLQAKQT
* hit, by the source's call. This excerpt belongs to a sample that is enriched for hits.

SMILES	SF-1 inh
O=C(NCC1CCCO1)c1cccc(-n2cnnn2)c1 (stereo not given)	12.5
Cc1nnc(Sc2nc3c(c(=O)[nH]c(=O)n3C)n2CCCc2ccccc2)s1	2.9
Cn1ccc(C(=O)OCC(=O)c2ccccc2)n1	-4.6
O=C(Nc1cccc(-c2nc3cc(Cl)ccc3o2)c1)C1CCCO1 (stereo not given)	-80.9
Cc1cc(C)n(-c2cc(-n3nc(C)cc3C)ncn2)n1	20.3
C#CC(C)(C)NC(=O)c1ccccc1OC	-10.6
Cc1cc(C)nc(NCC(O)CNc2ccccc2Cl)n1 (stereo not given)	0.7
CCc1ccc(-c2ccc(C(=O)O)cc2)nc1	-85.1
COc1ccc(C(=O)Nn2c(SCC(=O)NCc3ccco3)nc3ccccc3c2=O)cc1	61.9*
CCOC(=O)N1CCC(NC(=O)c2cnn3cccnc23)CC1	-16.5
CN1C2C=C3C(C#N)=C(N)C(C#N)(C#N)[C@@H](c4ccc(Cl)cc4)[C@@H]3C1CC2 (stereo not given in full)	48.8*
CC1=C(C(=O)Nc2ccccn2)C(c2cccnc2)n2nnnc2N1 (stereo not given)	-8.6
Brc1ccc(-c2nc(-c3ccccc3)no2)o1	-62.6
CN(Cc1ccccc1)C(=O)CCCn1c(=O)[nH]c2cc(Cl)ccc2c1=O	-7.4
Cn1c(SCC(=O)Nc2ccc3c(c2)OCCO3)nnc1-c1ccco1	-16.2
CCOC(=O)C1=C(C)NC2=C(C(=O)CCC2)C1c1cc(OC)ccc1OC (stereo not given)	-2.2
CCOC(=O)c1sc2ncn(CC(=O)N(CC)CC)c(=O)c2c1C	16.7
O=C(NCCN1CCN(c2ccccc2F)CC1)C1CC(=O)N(C2CCCC2)C1 (stereo not given)	5.2
Cn1nc(C(C)(C)C)cc1C(=O)NCc1ccc(N2CCCC2=O)cc1	69.4*
Cc1cc(C)n(-c2nc(C)nc3sc4c(c23)CCC(C)C4)n1 (stereo not given)	5.2
O=C(NC1(C(=O)NC2CCCCC2)CCCCC1)c1ccc2c(c1)OCO2	-11.3
CCCSc1nnc(Cn2c(=O)sc3ccccc32)n1-c1ccccc1	-4.2
COC(=O)c1ccc(Oc2cc(C)nc(-n3nc(C)cc3C)n2)cc1	51.1*
Cc1cc(C)nc(SCC(=O)N2CCCCC2)n1	7.7
CC(C)c1nnc(NC(=O)c2cnccn2)s1	-50.7
SMILES	SF-1 inh
CCOC(=O)c1cnc(-n2nc(C)cc2C)nc1Nc1ccc2c(c1)OCO2	5.9
Cc1cccc(-n2ncc3c(N4CCC(C)CC4)ncnc32)c1	-70.1
CC1CCCN(c2ncnc3c2cnn3-c2ccccc2)C1 (stereo not given)	48.2*
CCOC(=O)C1CCN(C(=O)CC(NS(=O)(=O)c2ccc(OC)cc2)C(C)C)CC1 (stereo not given)	-2.2
c1cncc(-c2nnc(SCc3nc4ccccc4[nH]3)o2)c1	56.3*
COc1cccc(C(=O)Nc2ccc(NC(C)=O)cn2)c1	-35.1
Cc1cc(Nc2ccccc2)n(-c2ccccc2)n1	6.1
COc1cccc(NC(=O)C2CCCN(S(=O)(=O)c3cccc4cccnc34)C2)c1 (stereo not given)	4.4
CCOCC(=O)Nc1ccc(S(=O)(=O)NCCc2ccccc2)cc1	1.0
CCS(=O)(=O)Nc1cc(-c2nc3cccnc3s2)ccc1C	-71.0
O=C(Nc1ccc(SC(F)F)cc1)c1ccc2nccnc2c1	18.2
Cc1ccc(C)c(NC(=O)CSc2nnc(-c3ccncc3)n2N)c1	0.2
CC(C)(C)c1ccc(-c2noc(CCC(N)=O)n2)cc1	87.4*
CCOC(=O)c1[nH]nc(N)c1NC(=O)c1ccc(Cl)cc1Cl	-27.2
CCOc1ccc(NC(=O)c2ccccc2OC)cc1	-73.0
CCOC(=O)c1c(C)[nH]c(C(=O)COC(=O)CNC(=O)C2CCCCC2)c1C	0.4
CCN(CC)c1ccc(-c2nn3c(-c4cccnc4)nnc3s2)cc1	6.6
COc1ccc(-c2nc(-c3ccncc3)no2)cc1OC	-73.8
CCOCCCN(C(=O)c1ccco1)C(C(=O)NC1CCCC1)c1cccc(OC)c1OC (stereo not given)	10.0
CN1CC(=O)N(C)c2ncn(Cc3ccccc3)c2C1=O	21.3
CCc1ccc(-c2nnn(CCC(=O)OC)n2)cc1	51.5*
NC(=O)CSc1nnc(-c2ccoc2)o1	4.9
COc1cc(NS(=O)(=O)c2ccc(C)cc2)c2ncccc2c1	94.3*
O=C(CCNS(=O)(=O)c1cccc2nonc12)NC1CCCc2ccccc21 (stereo not given)	4.9
COC(=O)c1cc(S(=O)(=O)N2CCC(C)CC2)ccc1F	7.1
SMILES	SF-1 inh
COCCNc1nc2c(c(=O)n(C)c(=O)n2C)n1Cc1cccc(C)c1	-2.2
CS(=O)(=O)N1CCC(C(=O)NCc2ccco2)CC1	9.5
O=S1(=O)C=C(Sc2nc3cc(Cl)ccc3o2)c2ccccc21	70.8*
CNC(=O)CCc1nc(-c2ccc(C(C)(C)C)cc2)no1	87.6*
O=C(C1CC1)N1CCN=C1SCc1cccc(F)c1	1.0
CN(C)S(=O)(=O)c1ccc(C(=O)Nc2ccc(CN3CCCC3)cc2)cc1	11.1
CCOC(=O)c1snc(C(=O)NC2CCCCC2)c1N	-105.9
CC(C)CC(NC(=O)OC(C)(C)C)C(=O)NC(C(=O)N1CCCC1C(N)=O)C(C)C (stereo not given)	12.8
Cc1cc(C)n(-c2nc(NC(C)C)nc(NC(C)C)n2)n1	53.1*
Clc1ccc(C2=Nn3c(nnc3-c3cccnc3)SC2)s1	6.4
COC(=O)c1ccc(CSc2nc(C)nc3sc(C)c(C)c23)o1	16.0
Cc1ccc(-c2cnc(NC(=O)CCC(=O)N3CCCCC3)n2C)cc1	65.1*
COc1ccc(CCn2c(-c3ccco3)nc3nc4ccccc4nc32)cc1	-29.2
c1cn(CC2(Cn3ccnc3)COC2)cn1	-7.6
O=C(CCC(=O)c1ccc[nH]1)c1ccc(Cl)cc1	-51.9
Cn1nc(CC(=O)Nc2ccc(N3CCN(C(=O)OC(C)(C)C)CC3)cc2)c2ccccc2c1=O	63.1*
O=C(CCn1nc(-c2ccccc2)c2ccccc2c1=O)NCC1CCCO1 (stereo not given)	-1.3
CCOC(=O)C1=C(Cn2cnc3ccccc32)NC(=O)NC1c1cc(C)ccc1C (stereo not given)	59.3*
Cc1onc(-c2c(F)cccc2Cl)c1C(=O)NCc1ccccn1	-1.3
CC1CC(=O)N(CC(=O)Nc2ccc3c(c2)OCCO3)c2ccccc2S1 (stereo not given)	-0.4
CCCc1cc(=O)n2[nH]c(-c3ccc(Br)cc3)cc2n1	-111.6
COC(=O)c1cc2oc3ccccc3c2n1Cc1ccccn1	7.1
Cn1c(=O)c2c(nc(NCc3ccco3)n2C/C=C/c2ccccc2)n(C)c1=O	53.1*
Cc1nc(NCc2ccco2)c2oc3ccccc3c2n1	18.5
CCOC(=O)C(C)Oc1cccc2c(=O)n(CC(=O)NCc3ccc4c(c3)OCO4)ccc12 (stereo not given)	83.1*
SMILES	SF-1 inh
Cc1cccc(CN2CCC(CNC(=O)C3CCCN(S(=O)(=O)c4cnc[nH]4)C3)CC2)c1 (stereo not given)	-3.3
Cc1nc2ccccn2c1P(=Nc1ccccc1)(N(C)C)N(C)C	3.2
COc1ccc(-c2cc(C(F)(F)F)nc(SCC(=O)Nc3cc(C)on3)n2)cc1OC	22.8
CCN(C1CCCCC1)S(=O)(=O)c1ccc(S(=O)(=O)NCc2ccncc2)cc1	52.3*
O=C(Cn1nnc(-c2ccccc2)n1)OCc1csc(-c2ccccc2)n1	-18.8
Cc1ccc(-c2nnn(CC(=O)N(Cc3ccco3)C(C(=O)NC(C)(C)C)c3cccs3)n2)o1 (stereo not given)	14.5
CCS(=O)(=O)c1ccc2oc(Nc3ccccc3C)nc2c1	-65.5
CCOCCCNC(=O)CCS(=O)(=O)Cc1ccc(C)cc1	17.7
COc1ccc(NC(=O)CN2CCN(CC(=O)Nc3ccccc3F)CC2)cc1OC	-12.7
c1cnc2c(SCc3ccc(-c4nnco4)cc3)cccc2c1	-62.5
